# Like-named read-outs stand apart in the source and are kept apart here.
# Assays:
# Set-up in all cases: species or system human, MV4-11 + K-562 + COLO205 + SK-N-BE2 + OVCAR-8
# [1] = tested on: AURKA; settings: read-out: apparent Kd, n = 1
# [2] = tested on: BCR; settings: read-out: apparent Kd, n = 1
# [3] = tested on: STK16; settings: read-out: apparent Kd; compound concentrations: 100 nM and 1000 nM (sheet 'Samples'), CATDS: 2.76147737346315E-2; n = 1
# [4] = tested on: CAMKK2; settings: read-out: apparent Kd, n = 1
# [5] = tested on: CHEK1; settings: read-out: apparent Kd, n = 1
# [6] = tested on: CSNK1D; settings: read-out: apparent Kd; compound concentrations:100 nM and 1000 nM (sheet 'Samples'); n = 1
# [7] = tested on: EPHA4; settings: read-out: apparent Kd, n = 1
# [8] = tested on: EPHA5; settings: read-out: apparent Kd, n = 1
# [9] = tested on: EPHB2; settings: read-out: apparent Kd, n = 1
# [10] = tested on: EPHB4; settings: read-out: apparent Kd, n = 1
# [11] = tested on: MAPK10; settings: read-out: apparent Kd; compound concentrations:100 nM and 1000 nM (sheet 'Samples'); n = 1
# [12] = tested on: MARK3; settings: read-out: apparent Kd, n = 1
# [13] = tested on: PRKACA; settings: read-out: apparent Kd, n = 1
# [14] = tested on: PRKAG2; settings: read-out: apparent Kd; compound concentrations:100 nM and 1000 nM (sheet 'Samples'); n = 1
# [15] = tested on: TNK2; settings: read-out: apparent Kd, n = 1
# [16] = tested on: PRKACB; settings: read-out: apparent Kd, n = 1
# [17] = tested on: TNK1; settings: read-out: apparent Kd, n = 1
# [18] = compound concentrations:100 nM and 1000 nM (sheet 'Samples')
smiles,measurement,setting,value
Cc1ccc(Nc2ccnc(Nc3ccc4c(c3)CS(=O)(=O)C4)n2)cc1O.Cl [GW579362A],potency estimated from few doses,"[1]; compound concentrations: 100 nM and 1000 nM (sheet 'Samples'), CATDS: 4.77260985286359E-2",393 nM
same,potency estimated from few doses,"[2]; compound concentrations: 100 nM and 1000 nM (sheet 'Samples'), CATDS: 4.5785194143174703E-2",428 nM
same,potency estimated from few doses,[3],1620 nM
CC(C)N1CCC(n2cnc(-c3ccc(F)cc3)c2-c2ccnc(N)n2)CC1 [SB-223132],potency estimated from few doses,[1]; [18],931 nM
same,potency estimated from few doses,[2]; [18],660 nM
same,potency estimated from few doses,[4]; [18],940 nM
same,potency estimated from few doses,[5]; [18],1740 nM
same,potency estimated from few doses,[6],25.1 nM
same,potency estimated from few doses,[7]; [18],692 nM
same,potency estimated from few doses,[8]; [18],545 nM
same,potency estimated from few doses,[9]; [18],385 nM
same,potency estimated from few doses,[10]; [18],314 nM
same,potency estimated from few doses,[11],1330 nM
same,potency estimated from few doses,[12]; [18],1770 nM
same,potency estimated from few doses,[13]; [18],1710 nM
same,potency estimated from few doses,[14],1040 nM
same,potency estimated from few doses,[15]; [18],374 nM
CN(c1ccc(NC(=O)N2CCN(CCCN3CCOCC3)CC2)cc1)c1ccnc(Nc2ccc(CS(C)(=O)=O)cc2)n1.Cl [GW830899A],potency estimated from few doses,"[1]; compound concentrations: 100 nM and 1000 nM (sheet 'Samples'), CATDS: 2.4317426688995499E-2",955 nM
same,potency estimated from few doses,"[4]; compound concentrations: 100 nM and 1000 nM (sheet 'Samples'), CATDS: 1.7762622720353199E-2",2190 nM
same,potency estimated from few doses,"[7]; compound concentrations: 100 nM and 1000 nM (sheet 'Samples'), CATDS: 2.15154621578117E-2",1270 nM
same,potency estimated from few doses,"[8]; compound concentrations: 100 nM and 1000 nM (sheet 'Samples'), CATDS: 2.2767251891404602E-2",1110 nM
same,potency estimated from few doses,"[12]; compound concentrations: 100 nM and 1000 nM (sheet 'Samples'), CATDS: 1.9647586530532599E-2",1610 nM
same,potency estimated from few doses,"[16]; compound concentrations: 100 nM and 1000 nM (sheet 'Samples'), CATDS: 1.9426092751651199E-2",1660 nM
same,potency estimated from few doses,"[15]; compound concentrations: 100 nM and 1000 nM (sheet 'Samples'), CATDS: 3.2652944878228798E-2",544 nM
Cl.Nc1c(C(=O)c2cccc(C#CCN3CCCCC3)c2)cnn1-c1ccc(F)cc1 [RO1154461-001],potency estimated from few doses,"[1]; compound concentrations: 100 nM and 1000 nM (sheet 'Samples'), CATDS: 1.31144942702613E-2",784 nM
same,potency estimated from few doses,"[2]; compound concentrations: 100 nM and 1000 nM (sheet 'Samples'), CATDS: 1.8870015548456399E-2",336 nM
same,potency estimated from few doses,"[4]; compound concentrations: 100 nM and 1000 nM (sheet 'Samples'), CATDS: 1.2329030932227101E-2",934 nM
same,potency estimated from few doses,"[5]; compound concentrations: 100 nM and 1000 nM (sheet 'Samples'), CATDS: 1.05759590598224E-2",1550 nM
same,potency estimated from few doses,"[7]; compound concentrations: 100 nM and 1000 nM (sheet 'Samples'), CATDS: 1.83423267934671E-2",356 nM
same,potency estimated from few doses,"[8]; compound concentrations: 100 nM and 1000 nM (sheet 'Samples'), CATDS: 2.15215497869925E-2",260 nM
same,potency estimated from few doses,"[9]; compound concentrations: 100 nM and 1000 nM (sheet 'Samples'), CATDS: 2.8724117835498601E-2",156 nM
same,potency estimated from few doses,"[10]; compound concentrations: 100 nM and 1000 nM (sheet 'Samples'), CATDS: 3.5435159362778398E-2",111 nM
same,potency estimated from few doses,"[12]; compound concentrations: 100 nM and 1000 nM (sheet 'Samples'), CATDS: 9.8950713499473906E-3",2030 nM
same,potency estimated from few doses,"[13]; compound concentrations: 100 nM and 1000 nM (sheet 'Samples'), CATDS: 1.0779981289506101E-2",1440 nM
same,potency estimated from few doses,"[16]; compound concentrations: 100 nM and 1000 nM (sheet 'Samples'), CATDS: 1.14120731511483E-2",1190 nM
same,potency estimated from few doses,"[17]; compound concentrations: 100 nM and 1000 nM (sheet 'Samples'), CATDS: 4.5946833879509097E-2",75.5 nM
same,potency estimated from few doses,"[15]; compound concentrations: 100 nM and 1000 nM (sheet 'Samples'), CATDS: 5.6879237534392203E-2",56.1 nM
Cc1cccc(-c2nc(Nc3ccncc3)c3sccc3n2)n1 [GW869641X],potency estimated from few doses,[6],185 nM
same,potency estimated from few doses,[11],1140 nM
NCCNS(=O)(=O)c1ccc(-c2ccnc3[nH]ccc23)cc1 [GSK977617A],potency estimated from few doses,[2]; [18],244 nM
same,potency estimated from few doses,[4]; [18],1970 nM
same,potency estimated from few doses,[5]; [18],2250 nM
same,potency estimated from few doses,[7]; [18],287 nM
same,potency estimated from few doses,[8]; [18],267 nM
same,potency estimated from few doses,[9]; [18],189 nM
same,potency estimated from few doses,[10]; [18],171 nM
same,potency estimated from few doses,[13]; [18],361 nM
same,potency estimated from few doses,[16]; [18],571 nM
same,potency estimated from few doses,[17]; [18],181 nM
same,potency estimated from few doses,[15]; [18],233 nM

# Source: paper PMC11062922 (Nature Chemical Biology, 2023)
